Experimental data published in the OligoGym collection.

These sequences were tested against METTL21C (assay: pooled miR-30 sensor sort-seq; sequence = guide strand). Settings: shRNA.
Note: reference of the scale not given here.

Sequence | sensor-assay potency score (higher = more potent)
TAGATTAACCAGATAATCTTAA | -0.406
TAACTCTCTATGGATTCCTGGA | -0.728
TTCCTGGATGACAATCTCCTTT | -0.999
TGTTGTGTCAAAAACTTGCTTG | 0.0873
TTAGAAATTAGAAAGTTTCTGC | 0.573
TTAGATATTTAGATTAACCAGA | -0.625
TTCTTCTCAGCCTCTAACCAGC | -1.05
TAAAAGATTGTATTGAAGGTTT | -0.706
TCATAGTCGGTGCTGAACCTGA | -0.238
ATCTGTAGGAACAAATTTCTGG | -0.452
TGTAGGAACAAATTTCTGGAGG | -0.694
TATCTTGTTGGATTCTTCTAGG | -0.565

These sequences were tested against METTL21D in the same assay as above. Settings: shRNA.

Sequence | sensor-assay potency score (higher = more potent)
TTAAACTCTGAAGACAAACTAA | -0.429
TGAACTAAGTAACCTAAGCTGG | -0.584
TTTGTCTTCTTAGCAACTCATT | -1.33
